{
  "source": "PubChem BioAssay (NCI)",
  "note": "Compounds without any hit were thinned out: in the full panel of roughly 83,000, 20% have a hit.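 Assay: single dose, 48 h. Readout: percent growth (0 = no net growth; negative = cell death). Active: <10.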 A number with no mark means an inactive call. Calls of active or inactive are those of the source.",
  "data": [
    {"test_system": "HL-60(TB) leukemia", "assay": "NCI-60 one-dose screen, 48 h (100 = growth as untreated, 0 = no growth, -100 = all killed)", "settings": "10 µM unless noted", "values": [
      {"smiles": "O=C(NCCO)C(F)(F)F", "growth": "103%"},
      {"smiles": "C=C1C(=O)O[C@H]2[C@H]1CC/C(COC(=O)c1cn(C)c3ccccc13)=C\\CC[C@@]1(C)O[C@@H]21", "growth": "2.98% (active)"},
      {"smiles": "COc1ccccc1-n1c(-c2ccc(O)cc2C)cn2c3c(=O)[nH]c(=O)n(C)c3nc12", "growth": "79.9%"},
      {"smiles": "COc1ccc(/C=C2\\N=C(c3cccnc3)N(c3ccccc3)NC2=O)cc1", "growth": "95%"},
      {"smiles": "CC(=O)OC[C@H]1OC(Sc2sc(C(=O)c3ccc(Br)cc3)c(N)c2-c2nc3ccccc3s2)[C@H](OC(C)=O)[C@@H](OC(C)=O)[C@H]1OC(C)=O", "note": "(stereo not given in full)", "growth": "105%"},
      {"smiles": "COc1cc(C(=O)/C=C/c2cc(-c3cc(OC)c(OC)c(OC)c3)n[nH]2)cc(OC)c1OC", "growth": "0.291% (active)"},
      {"smiles": "N#C/C(=C\\c1ccc(Br)cc1)n1nnc2cc(Cl)c(Cl)cc21", "growth": "-0.568% (active)"},
      {"smiles": "O=C1/C(=C/c2ccc([N+](=O)[O-])cc2)COc2ccc(O)cc21", "growth": "50.9%"},
      {"smiles": "C=C[C@@H]1C[C@H](O)Cc2cc(F)ccc2N1", "growth": "-2.59% (active)"},
      {"smiles": "COc1cc2nc3cc([N+](=O)[O-])ccc3c(NCCCNCCO)c2cc1OC", "growth": "-25.3% (active)"},
      {"smiles": "COc1cccc(-c2ccc3c(c2)NC(=O)/C3=C\\c2ccc[nH]2)c1", "growth": "-1.26% (active)"},
      {"smiles": "O=C(NCc1ccccc1)C1CN(c2ccc(Cl)cc2)N(c2ccc(Cl)cc2)C1=O", "note": "(stereo not given)", "growth": "81.7%"},
      {"smiles": "Oc1[nH]c2ccc(Cl)cc2c1/C=c1/ccc2c(c1)N=C(c1cc(F)cc(F)c1)N=2", "growth": "70.1%"},
      {"smiles": "N#CC1=C(N)Oc2ccc3ccccc3c2C1c1ccccc1Cl", "note": "(stereo not given)", "growth": "0.765% (active)"},
      {"smiles": "CCn1cc(C(=O)N/N=C/c2ccc(Br)cc2)c(=O)c2cc(F)c(N3CCNC(C)C3)c(F)c21", "note": "(stereo not given)", "growth": "48.7%"},
      {"smiles": "COc1cc2c(cc1OC)-c1ccc3cc4c(cc3c1N(CCN(C)C)C2)OCO4", "growth": "-33.9% (active)"},
      {"smiles": "c1ccc(CN=C(NCc2ccccc2)NCc2ccccc2)cc1", "growth": "49.9%"},
      {"smiles": "O=C(/C(Cl)=N/O)c1ccc(-c2ccccc2)cc1", "growth": "69.2%"},
      {"smiles": "COc1cc(C(=O)N/N=C/c2cc3cc(OCc4ccccc4)ccc3nc2OC)cc(OC)c1OC", "growth": "98.9%"},
      {"smiles": "Clc1nc(-c2cccnc2)nc2sc3c(c12)CCCCCC3", "growth": "102%"},
      {"smiles": "c1cc(NCCc2ccncc2)nc(-n2cnc3ccccc32)c1", "growth": "67.7%"},
      {"smiles": "O=C(/C=C/C12c3ccccc3C(c3ccccc31)C1C(=O)NC(=O)C12)c1cccs1", "note": "(stereo not given)", "growth": "6.95% (active)"},
      {"smiles": "CCc1cccc(CC)c1N1C(=O)C=CC1=O", "growth": "-7.6% (active)"},
      {"smiles": "COc1cccc(NC(=O)c2sc3nc4c(cc3c2N)C(=O)CCC4)c1", "growth": "-2.55% (active)"},
      {"smiles": "CCc1cc(Cl)c(OC)c(C(=O)NCC2CCCN2CC)c1O", "note": "(stereo not given)", "growth": "84.6%"},
      {"smiles": "Cn1cc(-c2nc(-c3c[nH]c4ncc(F)cc34)cs2)c2cccnc21", "growth": "103%"},
      {"smiles": "COc1ccc2nc3nc4ccc[nH]c4cc3c2c1", "growth": "85.6%"},
      {"smiles": "CC(C)(C)c1ccc(O)c(C2CCCCC2)c1", "growth": "67.4%"},
      {"smiles": "CNCCOc1nc2c3cnccc3cc(-c3cc(OC)c(OC)c(OC)c3)c2c2ccncc12", "growth": "-25.8% (active)"},
      {"smiles": "Cc1ccc(CNc2ccc3nc(CCC(C)C)[nH]c3c2)cc1", "growth": "93.7%"},
      {"smiles": "CN(C)CC(CN(C)C)C(O)c1ccccc1", "note": "(stereo not given)", "growth": "99.8%"},
      {"smiles": "O=C(/C=C1\\C(=O)N(Cc2ccc([N+](=O)[O-])cc2)c2ccccc21)c1ccc(OCCN2CCCC2)cc1", "growth": "17.5%"},
      {"smiles": "CCCCCSc1ccc2nc(NC(=O)OCC)sc2c1", "growth": "4.55% (active)"},
      {"smiles": "CCN(CC)CCNc1ccc(CO)c2oc3cc(Cl)ccc3c(=O)c12", "growth": "111%"},
      {"smiles": "CC(C)CSc1nc(NN)c(C#N)c(-c2ccccc2)n1", "growth": "106%"},
      {"smiles": "CCCCCCCCCCC1OC(C)CC(C)O1", "note": "(stereo not given)", "growth": "92.9%"},
      {"smiles": "COc1ccc2c(O)cc3c(c2c1)[C@H](CCl)CN3C(=O)c1cc2cc(NC(=O)CCN3CCOCC3)ccc2[se]1", "growth": "66%"},
      {"smiles": "Nc1nccc(OCCO)n1", "growth": "88.5%"},
      {"smiles": "Fc1ccc2c(-c3cncn3CCc3ccccc3)c[nH]c2c1", "growth": "85.8%"},
      {"smiles": "CC(C)=CCc1cc2c(cc1O)C1=C(C(=O)C3=C(C1=O)S(=O)(=O)CCN3)C(C=C(C)C)O2", "note": "(stereo not given)", "growth": "-36% (active)"}
    ]}
  ]
}
